Assay results taken from the supplement of paper PMC6555819.

Experiments:
Assay in all cases: PBM binding z-score (relative to random genomic background probes); higher = stronger binding; sequences stand for … in GC…GCGATTGACAGCGTAGAATGAAGG
[1] = test system: FXR:RXRa (NR concentration 270 nM, RXRa partner concentration 90 nM)
How it was run: (§1)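 The probes on custom Agilent 4×180K protein-binding microarrays were double-stranded, with 34-nt variable regions bearing direct-repeat seeds, single-nucleotide variants, half-site ablations and random human genomic background sequences. Incubation lasted 1 h with ligand-free nuclear receptor dimers in PBS pH 7.4, 2% milk, 0.02% Triton X-100, 1 mM DTT, 0.2 mg/mL BSA and 0.4 mg/ml salmon testes DNA. Antibodies against each partner (one per run) detected bound dimers, and fluorescence scans were regression-normalized. Binding z-scores take the random background probes as reference.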

[2] = test system: LXRa:RXRa (NR concentration 270 nM, RXRa partner concentration 90 nM)
How it was run: as §1

[3] = test system: LXRa homodimer (NR concentration 270 nM)
How it was run: as §1

[4] = test system: LXRb:RXRa (NR concentration 270 nM, RXRa partner concentration 90 nM)
How it was run: as §1

[5] = test system: LXRb homodimer (NR concentration 270 nM)
How it was run: as §1

[6] = test system: PPARa:RXRa (NR concentration 270 nM, RXRa partner concentration 90 nM)
How it was run: as §1

[7] = test system: PPARg:RXRa (NR concentration 180 nM, RXRa partner concentration 90 nM)
How it was run: as §1

[8] = test system: PPARg:RXRa 270nM:90nM, anti-RXR (NR concentration 270 nM, RXRa partner concentration 90 nM)
How it was run: as §1

[9] = test system: PPARg:RXRa 30nM:10nM, anti-RXR (NR concentration 30 nM, RXRa partner concentration 10 nM)
How it was run: as §1

[10] = test system: PPARg:RXRa 90nM:30nM, anti-RXR (NR concentration 90 nM, RXRa partner concentration 30 nM)
How it was run: as §1

[11] = test system: PPARg:RXRa DBDmut IVT, anti-RXR (DBD mutation: RXRa K156A/R161A, NR concentration 270 nM, RXRa partner concentration 90 nM)
How it was run: as §1

[12] = test system: PPARg:RXRa IVT, anti-PPARg (NR concentration 270 nM, RXRa partner concentration 90 nM)
How it was run: as §1

[13] = test system: PPARg DBDmut:RXRa IVT, anti-PPARg (DBD mutation: PPARg1 K132A/R137A, NR concentration 270 nM, RXRa partner concentration 90 nM)
How it was run: as §1

[14] = test system: PPARg DBDmut IVT, anti-PPARg (DBD mutation: PPARg1 K132A/R137A, NR concentration 270 nM)
How it was run: as §1

[15] = test system: PPARg homodimer (NR concentration 180 nM)
How it was run: as §1

[16] = test system: PXR:RXRa (NR concentration 270 nM, RXRa partner concentration 90 nM)
How it was run: as §1

[17] = test system: PXR homodimer (NR concentration 270 nM)
How it was run: as §1

[18] = test system: RARa:RXR (NR concentration 270 nM, RXRa partner concentration 90 nM)
How it was run: as §1

[19] = test system: RARa homodimer (NR concentration 270 nM)
How it was run: as §1

[20] = test system: RARb:RXRa (NR concentration 270 nM, RXRa partner concentration 90 nM)
How it was run: as §1

Sequence | PBM binding z-score [1] | PBM binding z-score [2] | PBM binding z-score [3] | PBM binding z-score [4] | PBM binding z-score [5] | PBM binding z-score [6] | PBM binding z-score [7] | PBM binding z-score [8] | PBM binding z-score [9] | PBM binding z-score [10] | PBM binding z-score [11] | PBM binding z-score [12] | PBM binding z-score [13] | PBM binding z-score [14] | PBM binding z-score [15] | PBM binding z-score [16] | PBM binding z-score [17] | PBM binding z-score [18] | PBM binding z-score [19] | PBM binding z-score [20]
CCGAGTAGGTTATGGGGCATGCAGGCAACGGTGA | 0.144 | 0.219 | -0.12 | 0.502 | -0.337 | 1.93 | 3.81 | 4.62 | 2.08 | 4.14 | 2.71 | 3.37 | -0.039 | -0.361 | 0.867 | -0.014 | -0.179 | 0.374 | 0.0539 | 1.03
AGGCAAAGTTCATCTAGGTAACGTAAGATATGCT | 6.62 | 5.97 | 4.54 | 3.71 | 1.35 | 4.88 | 5.55 | 5.87 | 2.83 | 4.72 | 1.08 | 3.73 | 1.34 | 0.748 | 3.08 | 5.33 | 6.34 | 3.96 | 1.67 | 4.72
ACTCGGAGGCCAAAGGTCAGAGCTACGCCAGTGA | 4.88 | 4.5 | 1.02 | 3.69 | 0.134 | 5.63 | 8.85 | 7.98 | 6.53 | 8.9 | 1 | 4.07 | 0.0532 | -0.392 | 6.38 | 4.9 | -0.00137 | 6.59 | 1.38 | 4.53
CCTAGCAGGCCAATCTGTGTCACTCAAGGCTTGA | -0.0282 | -0.198 | -0.502 | -0.335 | -0.193 | 0.394 | -0.0496 | -0.118 | -0.619 | -0.304 | 2.87 | 2.13 | -1.03 | -1.32 | -0.244 | -0.438 | -0.358 | -0.217 | -0.52 | 0.211
ACAGACAGGTGAGTGAAGGTAACTCTGCTGGACG | 0.466 | 0.168 | -0.478 | -0.2 | -0.638 | 0.435 | 0.657 | -0.0647 | -0.0941 | 0.019 | 0.709 | 0.604 | 0.385 | 0.0284 | -0.0621 | -0.18 | -0.457 | 0.173 | -0.76 | 0.594
TAGCCTTGGTCATTGGGCCAGTATAGTACGCATC | -0.646 | -0.599 | -0.698 | -0.456 | -0.537 | -0.217 | 0.338 | 0.117 | -0.34 | -0.429 | -0.486 | 0.545 | -0.509 | -0.603 | -0.625 | -0.515 | -0.596 | -0.324 | -0.586 | 0.69
AGAATGACGTTATACGTAGATCAGGGAAGAAAGT | -0.751 | -0.685 | -0.265 | -0.753 | -0.294 | -0.611 | 0.583 | -0.509 | -0.197 | -0.37 | -1.31 | -0.2 | 0.276 | 1.24 | -0.321 | -0.696 | 0.0404 | -0.492 | -0.733 | -0.573
GCTTGTAGATCAAGGTTGAGAAAGACTAAGCTAA | -0.651 | -0.5 | -0.84 | -0.489 | -0.831 | 1.3 | 2.27 | 3.37 | 1.77 | 3 | 0.308 | 0.797 | -0.562 | -0.558 | -0.108 | -0.354 | -0.235 | -0.162 | -0.337 | -0.367
GCTGCTAGGTCAACTGCTGGTCAGCTAAAGCTCG | 4.1 | 3.03 | 0.0225 | 1.95 | -0.0517 | 3.53 | 2.54 | 2.94 | 0.291 | 1.66 | 5.01 | 4.38 | -0.67 | -1.29 | 0.927 | 1.25 | -0.956 | 2.52 | -0.88 | 4.34
CCTAGCAGGCCAATCTGGGTGACTCAAGGCTTGA | -0.438 | -0.53 | -0.891 | -0.476 | -0.85 | 1.26 | 0.507 | 0.524 | -0.938 | -0.00968 | 2.96 | 3.53 | -0.721 | -0.739 | -0.0827 | -0.581 | -0.777 | 0.391 | -0.515 | 0.0785
CCTTACGGGCCACTCCAGGTTATAGCATCGGAGT | 0.501 | 3.23 | 0.439 | -0.116 | -0.752 | -0.00696 | 0.417 | -0.281 | -0.409 | -0.41 | 0.503 | 0.46 | -1.12 | -0.87 | 0.232 | 0.0123 | 0.0587 | 0.0279 | 0.0434 | 0.496
TCTTGTAGATCATCAGGAGGTTAAGAAAGATCGA | 0.0818 | 1.07 | -0.0921 | 0.94 | -0.422 | 1.1 | -0.109 | 1.34 | 2.4 | 1.84 | 1.49 | 0.887 | 1.1 | -0.169 | -0.101 | 0.787 | -0.453 | 0.957 | -0.298 | 0.52
CCACGGAGGACAGAAGGTCAGAGCTGTCCGCTTT | 1.39 | 1.72 | -0.0316 | 1.33 | -0.786 | 2.11 | 0.277 | 0.736 | -0.771 | 0.384 | 0.376 | 0.519 | -0.839 | -1.85 | 0.926 | 1.56 | -0.17 | 2.2 | -0.0117 | 3.21
AGTCACAGTTCATCTAGGTAACGTAAGATATGCT | 2.21 | 2.57 | 1.29 | 1.54 | 0.388 | 2.11 | 1.85 | 1.88 | 0.525 | 1.04 | 0.901 | 2.75 | 1.15 | 1.19 | 0.64 | 2.32 | 1.87 | 1.44 | 0.582 | 2.74
TAGCTTAGGTCATGGGCCAGTATACCACGCGAAC | 4.7 | 3.6 | 0.14 | 2.77 | 0.0949 | 4.23 | 2.88 | 3.21 | 0.853 | 2.08 | 1.43 | 2.29 | 0.945 | -0.133 | 1.14 | 1.82 | -0.151 | 2.69 | 0.342 | 4.1
GCTTGTAGATCAAGGTTAAGAAGGACTAAGCTAA | 0.204 | 0.416 | -0.49 | 0.546 | -1.11 | 1.38 | 0.945 | 2.08 | 0.323 | 1.79 | 1.59 | 0.939 | -0.676 | 0.139 | -0.16 | 0.306 | -0.0751 | 0.701 | -0.375 | 0.923
